Results published in PubChem BioAssay (NCATS).
Inconclusive results are not listed. Active and inactive are the calls of the source. The call rests on the fitted dose curve; in most records, active means well fitted inhibition curve with a large enough effect; inconclusive means small, poorly fitted or top-dose-only effect; inactive means flat fitted curve, though single readings scatter. Peptide text beside a SMILES is read from it.

Tests used:
Assay in all cases: qHTS profiling for inhibitors of Plasmodium falciparum proliferation (AID 504749); further: nearly all actives have a fitted effect of over 60% in size
Details in all cases: P. falciparum in erythrocytes, SYBR Green DNA, 72 h; series mostly up to 28.7 µM
[1] = test system: CP260
Summary of the method: (§1)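 Each compound contacts P. falciparum-infected red blood cells for 72 h at 37 C; lysis buffer (Tris, EDTA, saponin, Triton X, SYBR Green I) is added and fluorescence measured next morning; values normalized to controls.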

[2] = test system: CP262
Summary of the method: as §1

[3] = test system: CP265
Summary of the method: as §1

[4] = test system: CP266
Summary of the method: as §1

[5] = test system: CP268
Summary of the method: as §1

[6] = test system: CP269
Summary of the method: as §1

[7] = test system: CP286
Summary of the method: as §1

[8] = test system: CP291
Summary of the method: as §1

[9] = test system: CP297
Summary of the method: as §1

[10] = test system: CP305
Summary of the method: as §1

[11] = test system: CP315
Summary of the method: as §1

[12] = test system: CP325
Summary of the method: as §1

[13] = test system: CP329
Summary of the method: as §1

[14] = test system: CP335
Summary of the method: as §1

[15] = test system: DFO2036
Summary of the method: as §1

[16] = test system: DIV14
Summary of the method: as §1

[17] = test system: DIV17
Summary of the method: as §1

[18] = test system: DIV30
Summary of the method: as §1

[19] = test system: Dd2
Summary of the method: as §1

[20] = test system: ECU
Summary of the method: as §1

Measured: Potency
Potency means the concentration at half of the fitted maximal effect.

COC(=O)[C@H]1[C@H]2C[C@@H]3c4[nH]c5ccccc5c4CCN3C[C@H]2C[C@@H](OC(=O)c2cc(OC)c(OC)c(OC)c2)[C@@H]1OC
active: [1] 282 nM | [2] 1200 nM | [3] 398 nM | [4] 1070 nM | [5] 601 nM | [6] 675 nM | [7] 282 nM | [8] 675 nM | [9] 190 nM | [10] 849 nM | [11] 849 nM | [12] 757 nM | [13] 151 nM | [14] 151 nM | [15] 355 nM | [16] 190 nM | [17] 239 nM | [18] 135 nM | [19] 89.1 nM | [20] 316 nM

CC(=O)N[C@@H](CC(=O)O)C(=O)N[C@@H](CCC(=O)O)C(=O)O (Ac-Asp-Glu-OH)
inactive: all assays above

CC(C(=O)O)c1ccc(N2Cc3ccccc3C2=O)cc1 (centres undefined)
inactive: all assays above

CCCCCCC(O)C/C=C/CCCCCCCC(=O)O (centres undefined)
inactive: all assays above

CCCCC(C)(O)C/C=C/[C@H]1[C@H](O)CC(=O)[C@@H]1CCCCCCC(=O)OC (some centres undefined)
inactive: all assays above

C#CCOc1ccc2c(C)cc(=O)oc2c1
inactive: all assays above

CC[N+](C)(C)Cc1ccccc1Br
inactive: all assays above

CCC(=O)NCCC1CCc2ccc3c(c21)CCO3 (centres undefined)
inactive: all assays above

Cc1c(C)c2c(c(C)c1O)CC[C@@](C)(CCC[C@H](C)CCC[C@H](C)CCCC(C)C)O2
inactive: all assays above

O=C1C(=O)c2ncccc2-c2cccnc21
active: [1] 891 nM | [2] 6010 nM | [3] 891 nM | [4] 849 nM | [5] 1510 nM | [6] 1200 nM | [7] 1000 nM | [8] 1690 nM | [9] 1070 nM | [10] 1200 nM | [11] 2690 nM | [12] 1900 nM | [13] 1200 nM | [14] 536 nM | [15] 1000 nM | [16] 953 nM | [17] 953 nM | [18] 1510 nM | [19] 1120 nM | [20] 2000 nM

C[C@]12CCC(=O)C=C1CC[C@@H]1[C@@H]2[C@@H](O)C[C@@]2(C)[C@H]1CC[C@]2(O)C(=O)COP(=O)(O)O
inactive: all assays above

CCCCCCCCCCCC[n+]1ccc2ccccc2c1
active: [1] 631 nM | [2] 379 nM | [3] 1120 nM | [4] 1690 nM | [5] 1350 nM | [6] 757 nM | [7] 224 nM | [8] 1200 nM | [9] 1070 nM | [10] 757 nM | [11] 1070 nM | [12] 1200 nM | [13] 601 nM | [14] 953 nM | [15] 562 nM | [16] 757 nM | [17] 953 nM | [18] 1350 nM | [19] 562 nM | [20] 1260 nM

O=S(=O)(O)c1ccc2c(N=Nc3ccc(S(=O)(=O)O)c4ccccc34)c(O)c(S(=O)(=O)O)cc2c1
inactive: all assays above

CCCCCCCC/C=C\CCCCCCCC(=O)O
not listed: [20]
inactive: all other assays above

Cc1ccccc1
inactive: all assays above

C=CCSSSCC=C
inactive: all assays above

Cc1c(C)c2c(c(C)c1O)CC[C@@](C)(CCC[C@@H](C)CCC[C@@H](C)CCCC(C)C)O2
inactive: all assays above

CC1=CCC(C(C)(C)O)CC1 (centres undefined)
inactive: all assays above

CCCC(=O)O[C@]1(C(=O)CCl)[C@H](C)C[C@@H]2[C@H]3CCC4=CC(=O)C=C[C@]4(C)[C@@]3(F)C(=O)C[C@@]21C
active: [1] 2820 nM | [2] 1690 nM | [3] 2820 nM | [4] 3380 nM | [5] 4260 nM | [6] 4260 nM | [7] 2820 nM | [8] 4260 nM | [9] 1900 nM | [10] 4260 nM | [11] 3790 nM | [12] 4260 nM | [13] 1900 nM | [14] 1510 nM | [15] 891 nM | [16] 6010 nM | [17] 6750 nM | [18] 4260 nM | [19] 3160 nM | [20] 2510 nM

Cc1cc(C(=O)NNCc2ccccc2)no1
inactive: all assays above

O=C(O)CN(CCN(CC(=O)O)CC(=O)O)CC(=O)O
inactive: all assays above

CC1(C)S[C@@H]2[C@H](NC(=O)[C@@H](NC(=O)N3CCNC3=O)c3ccccc3)C(=O)N2[C@H]1C(=O)O
inactive: all assays above
